About 83,000 compounds went through this panel and 20% of them were active in at least one assay; those are over-represented in the sample as a whole.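 Cell lines were cultured in 96-well plates, exposed to a single compound concentration, and assessed for percent growth 48 hours later.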
How the values were obtained:
Assay in all cases: NCI-60 one-dose screen, 48 h (100 = growth as untreated, 0 = no growth, -100 = all killed)
Settings in all cases: 10 µM unless noted; active = growth percent below 10; inactive = the rest
BT-549 breast = system: BT-549 breast
MDA-MB-435 melanoma = system: MDA-MB-435 melanoma
SW-620 colon = system: SW-620 colon
MCF7 breast = system: MCF7 breast
HCT-116 colon = system: HCT-116 colon
HCC-2998 colon = system: HCC-2998 colon
KM12 colon = system: KM12 colon

Measured: growth

C/C(=N\N=C(/C)c1cccc([N+](=O)[O-])c1)c1cccc([N+](=O)[O-])c1
inactive: BT-549 breast 46.6% | MDA-MB-435 melanoma 98.9% | SW-620 colon 101% | MCF7 breast 86.8% | HCT-116 colon 89.8% | HCC-2998 colon 98% | KM12 colon 97.9%

COC(=O)c1cccc([N+](=O)[O-])c1
inactive: BT-549 breast 131% | MDA-MB-435 melanoma 117% | SW-620 colon 105% | MCF7 breast 104% | HCT-116 colon 110% | HCC-2998 colon 99.7% | KM12 colon 103%

O=C(NCc1ccccc1)c1cccc([N+](=O)[O-])c1
inactive: MDA-MB-435 melanoma 98.4% | SW-620 colon 99.2% | MCF7 breast 97.8% | HCT-116 colon 103% | KM12 colon 85%

NNc1ncccn1
inactive: MDA-MB-435 melanoma 91% | SW-620 colon 94.7% | MCF7 breast 101% | HCT-116 colon 98.1% | HCC-2998 colon 102% | KM12 colon 101%
